The source made the active and inactive calls. How the source made its calls: active means hit-call score of the fitted dose curve at least 0.9, where 1 is the maximum; inactive means score below 0.9.
Experiments:
[1] = read-out: Vascular cell adhesion molecule 1 (VCAM1), VCAM1 (gene 7412); test: BSK_4H_VCAM1: BioMAP Diversity Plus: 4H Assay for Vascular cell adhesion molecule 1 (VCAM1) Biomarker Activity (AID 2283033); conditions: primary human endothelial cells (HUVEC); actives raise or lower the signal
Method in brief: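 In this human endothelial (HUVEC) system, biomarker ELISA was run 24 h after compound addition, and total protein in parallel wells was assessed by SRB at 560 nm; DMSO served as negative control.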

[2] = read-out: Interferon-gamma inducible Protein 10 (IP10), CXCL10 (gene 3627); test: BSK_BE3C_IP10: BioMAP Diversity Plus: BE3C Assay for Interferon-gamma inducible Protein 10 (IP10) Biomarker Activity (AID 2283034); conditions: primary human bronchial epithelial cells; actives raise or lower the signal
Method in brief: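 BE3C cells (human bronchial epithelial, primary); 24 h exposure; ELISA for IP-10; DMSO-referenced bidirectional fit.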

[3] = read-out: Monokine induced gamma interferon (MIG), CXCL9 (gene 4283); test: BSK_BE3C_MIG: BioMAP Diversity Plus: BE3C Assay for Monokine induced gamma interferon (MIG) Biomarker Activity (AID 2283035); conditions: primary human bronchial epithelial cells; actives raise or lower the signal;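 further: MIG protein measured by ELISA in BE3C cultures after 24 h of dosing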
Method in brief: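 ELISA quantified MIG after 24 h exposure of primary bronchial epithelial cultures, analysed in both directions relative to DMSO. Cytotoxicity tracked in parallel cultures by sulforhodamine B staining.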

[4] = read-out: Transforming growth factor beta 1 (TGFb1), TGFB1 (gene 7040); test: BSK_BE3C_TGFb1: BioMAP Diversity Plus: BE3C Assay for Transforming growth factor beta 1 (TGFb1) Biomarker Activity (AID 2283036); conditions: primary human bronchial epithelial cells; actives raise or lower the signal
Method in brief: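 TGF-b1 measured via ELISA, 24 h after chemical dosing of human bronchial epithelial cells (BE3C). Overt cytotoxicity assessed in parallel by SRB (0.1%, TCA-fixed, 560 nm); analysis bidirectional relative to DMSO.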

[5] = read-out: Plasminogen activator inhibitor-1 (PAI1), SERPINE1 (gene 5054); test: BSK_BE3C_PAI1: BioMAP Diversity Plus: BE3C Assay for Plasminogen activator inhibitor-1 (PAI1) Biomarker Activity (AID 2283037); conditions: primary human bronchial epithelial cells; actives raise or lower the signal
Method in brief: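 In this multiplexed primary-cell system, bronchial epithelial cells receive test chemical and are sampled at 24 h. PAI-1 is read by ELISA, with DMSO serving as negative control for bidirectional fitting.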

[6] = read-out: urokinase plasminogen activator (uPA), PLAU (gene 5328); test: BSK_BE3C_uPA: BioMAP Diversity Plus: BE3C Assay for urokinase plasminogen activator (uPA) Biomarker Activity (AID 2283038); conditions: primary human bronchial epithelial cells; actives raise or lower the signal
Method in brief: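 Primary human bronchial epithelial cells, uPA measured by ELISA 24 h after dosing. Bidirectional change relative to DMSO; cytotoxicity checked in parallel cultures by sulforhodamine B total-protein staining.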

[7] = read-out: Urokinase-type plasminogen activator receptor (uPAR), PLAUR (gene 5329); test: BSK_BE3C_uPAR: BioMAP Diversity Plus: BE3C Assay for Urokinase-type plasminogen activator receptor (uPAR) Biomarker Activity (AID 2283039); conditions: primary human bronchial epithelial cells; actives raise or lower the signal
Method in brief: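 Chemically treated human bronchial epithelial cells (lung primary) are assayed for uPAR by ELISA after 24 h, with data fitted in both directions using DMSO as negative control.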

[8] = read-out: Interleukin-6 (IL6), IL6 (gene 3569); test: BSK_CASM3C_IL6: BioMAP Diversity Plus: CASM3C Assay for Interleukin-6 (IL6) Biomarker Activity for (AID 2283040); conditions: primary human coronary artery smooth muscle cells; actives raise or lower the signal
[9] = read-out: Tissue plasminogen activator (tPA), PLAT (gene 5327); test: BSK_BE3C_tPA: BioMAP Diversity Plus: BE3C Assay for Tissue plasminogen activator (tPA) Biomarker Activity (AID 2283041); conditions: primary human bronchial epithelial cells; actives raise or lower the signal
Method in brief: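 Using human lung primary bronchial epithelial cells, tPA was measured by ELISA 24 h after dosing; data fitted relative to DMSO.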

[10] = read-out: Interleukin-8 (IL8), CXCL8 (gene 3576); test: BSK_CASM3C_IL8: BioMAP Diversity Plus: CASM3C Assay for Interleukin-8 (IL8) Biomarker Activity (AID 2283042); conditions: primary human coronary artery smooth muscle cells; actives raise or lower the signal;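 further: IL-8 protein level quantified by ELISA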
[11] = read-out: Human Leukocyte Antigen - DR isotype (HLADR), HLA-DRA (gene 3122); test: BSK_CASM3C_HLADR: BioMAP Diversity Plus: CASM3C Assay for Human Leukocyte Antigen - DR isotype (HLADR) Biomarker Activity (AID 2283043); conditions: primary human coronary artery smooth muscle cells; actives raise or lower the signal;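 further: cell-surface HLA-DR protein level quantified by ELISA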
[12] = read-out: Macrophage colony-stimulating factor (MCSF), CSF1 (gene 1435); test: BSK_CASM3C_MCSF: BioMAP Diversity Plus: CASM3C Assay for Macrophage colony-stimulating factor (MCSF) Biomarker Activity (AID 2283044); conditions: primary human coronary artery smooth muscle cells; actives raise or lower the signal;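 further: M-CSF protein amount quantified by ELISA after 24 h exposure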
[13] = read-out: Low-density lipoprotein receptor (LDLR), LDLR (gene 3949); test: BSK_CASM3C_LDLR: BioMAP Diversity Plus: CASM3C Assay for Low-density lipoprotein receptor (LDLR) Biomarker Activity (AID 2283045); conditions: primary human coronary artery smooth muscle cells; actives raise or lower the signal;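 further: LDLR protein level on the cell surface quantified by ELISA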
[14] = read-out: Monocyte Chemoattractant Protein-1 (MCP1), CCL2 (gene 6347); test: BSK_CASM3C_MCP1: BioMAP Diversity Plus: CASM3C Assay for Monocyte Chemoattractant Protein-1 (MCP1) Biomarker Activity (AID 2283046); conditions: primary human coronary artery smooth muscle cells; actives raise or lower the signal;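 further: MCP-1 level quantified by ELISA 24 h after dosing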
[15] = BSK_CASM3C_Proliferation: Cell Proliferation Assessment in the BioMAP Diversity Plus: CASM3C Assay (AID 2283047); conditions: primary human coronary artery smooth muscle cells;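 further: sulforhodamine B total protein stain as relative cell number at 560 nm; sub-confluent cells exposed 48 h before staining; fitted both ways against DMSO so gain or loss of cell number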
[16] = read-out: Monokine induced gamma interferon (MIG), CXCL9 (gene 4283); test: BSK_CASM3C_MIG: BioMAP Diversity Plus: CASM3C Assay for Monokine induced gamma interferon (MIG) Biomarker Activity (AID 2283048); conditions: primary human coronary artery smooth muscle cells; actives raise or lower the signal;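 further: MIG protein level measured by ELISA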
[17] = read-out: serum amyloid A (SAA), SAA1 (gene 6288); test: BSK_CASM3C_SAA: BioMAP Diversity Plus: CASM3C Assay for serum amyloid A (SAA) Biomarker Activity (AID 2283049); conditions: primary human coronary artery smooth muscle cells; actives raise or lower the signal;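 further: SAA protein level quantified by ELISA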
[18] = BSK_CASM3C_SRB: Viability Assessment in the BioMAP Diversity Plus: CASM3C Assay (AID 2283050); conditions: primary human coronary artery smooth muscle cells;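 further: total protein by SRB staining as cytotoxicity measure in parallel cultures; cells exposed to compound for 24 h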
[19] = read-out: Thrombomodulin, THBD (gene 7056); test: BSK_CASM3C_Thrombomodulin: BioMAP Diversity Plus: CASM3C Assay for Thrombomodulin Biomarker Activity (AID 2283051); conditions: primary human coronary artery smooth muscle cells; actives raise or lower the signal;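 further: thrombomodulin protein level measured by ELISA 24 h after dosing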
[20] = read-out: Tissue Factor, F3 (gene 2152); test: BSK_CASM3C_TissueFactor: BioMAP Diversity Plus: CASM3C Assay for Tissue Factor Biomarker Activity (AID 2283052); conditions: primary human coronary artery smooth muscle cells; actives raise or lower the signal;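 further: cell surface tissue factor protein level read by ELISA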

Measured: AC50

OC(Cc1ccccc1Cl)(Cn1cncn1)C1(Cl)CC1 (stereo unspecified)
inactive: all assays above

NC(=O)CCl
active: [11] 20 µM
not listed: [3]
inactive: all other assays above

CCCCCCCCCCCCN(C)C
active: [13] 26.7 µM
not listed: [9]
inactive: all other assays above

CCOC(=O)C(SP(=S)(OC)OC)c1ccccc1 (stereo unspecified)
active: [1] 27.1 µM | [2] 20 µM | [11] 20 µM | [12] 20 µM | [15] 20 µM | [19] 20 µM | [20] 3.97 µM
inactive: all other assays above

COCC(=O)N(c1c(C)cccc1C)[C@H](C)C(=O)OC
inactive: all assays above

Cc1cc(C)cc(C)c1
not listed: [9]
inactive: all other assays above

[Cl][Sn]([c]1ccccc1)([c]1ccccc1)[c]1ccccc1
active: [1] 0.0783 µM | [2] 0.0935 µM | [5] 0.992 µM | [6] 0.27 µM | [7] 0.27 µM | [8] 0.726 µM | [10] 0.499 µM | [11] 0.261 µM | [12] 0.718 µM | [13] 0.343 µM | [14] 0.599 µM | [15] 0.134 µM | [16] 0.524 µM | [17] 0.522 µM | [18] 0.688 µM | [19] 1.07 µM | [20] 1.37 µM
inactive: [4]

Nc1c(Oc2ccccc2)cc(O)c2c1C(=O)c1ccccc1C2=O
active: [5] 2.43 µM
not listed: [3]
inactive: all other assays above

CCOP(=S)(OCC)OP(=S)(OCC)OCC
active: [1] 33 µM | [15] 29 µM
not listed: [3] | [9]
inactive: all other assays above

N#Cc1cccnc1
not listed: [3] | [9]
inactive: all other assays above

O=C(O)COc1cc(Cl)c(Cl)cc1Cl
active: [20] 5.98 µM
not listed: [3] | [9]
inactive: all other assays above

O=C(CCl)NCO
not listed: [3]
inactive: all other assays above

Cc1ccc(OP(=O)(Oc2ccc(C)cc2C)Oc2ccc(C)cc2C)c(C)c1
active: [5] 6.01 µM | [12] 0.0882 µM
not listed: [3] | [9]
inactive: all other assays above

Oc1cc(Cl)c(Cl)cc1Cl
active: [2] 32.2 µM | [6] 26.2 µM | [9] 12.9 µM | [15] 30.8 µM
not listed: [3] | [5] | [19]
inactive: all other assays above

Cc1ccccc1OP(=O)(Oc1ccccc1)Oc1ccccc1
active: [1] 26.1 µM | [18] 8.32 µM
not listed: [3]
inactive: all other assays above

CC(C=O)Cc1ccc2c(c1)OCO2 (stereo unspecified)
not listed: [3] | [9]
inactive: all other assays above

Cc1cc(C(C)(C)c2ccc(O)c(C)c2)ccc1O
inactive: [6] | [10] | [13] | [14] | [16]
active: [1] 16.8 µM | [2] 10 µM | [4] 10 µM | [5] 10 µM | [7] 3.66 µM | [8] 10 µM | [11] 17.4 µM | [12] 15.2 µM | [15] 15.7 µM | [17] 17 µM | [18] 14.9 µM | [19] 3.01 µM | [20] 8.57 µM

CN(C)C(=S)S
active: [2] 28.7 µM | [4] 20 µM | [6] 30.2 µM | [15] 0.791 µM
not listed: [3] | [9]
inactive: all other assays above

CCOC(=O)CCN(SN(C)C(=O)Oc1cccc2c1OC(C)(C)C2)C(C)C
active: [1] 31 µM | [2] 14.1 µM | [11] 12.2 µM | [12] 20 µM | [15] 20 µM | [20] 8.62 µM
not listed: [3] | [9]
inactive: all other assays above

OCCN(CCO)CCO
not listed: [3]
inactive: all other assays above

CCOP(=O)(OCC)SCCSCC
not listed: [3] | [9]
inactive: all other assays above

CCOP(=O)(OCC)OC(=CCl)c1ccc(Cl)cc1Cl
active: [1] 32 µM | [11] 33.4 µM | [12] 31.7 µM | [13] 28.3 µM | [14] 28 µM | [15] 28.5 µM | [17] 29.6 µM | [18] 29.5 µM | [20] 24.9 µM
not listed: [3] | [9]
inactive: all other assays above

Nc1ccc(N)cc1
not listed: [3] | [9]
inactive: all other assays above

Cc1cc(Cl)ccc1OC(C)C(=O)O (stereo unspecified)
not listed: [3] | [9]
inactive: all other assays above

CCC(C)(C#N)N=NC(C)(C#N)CC (stereo unspecified)
active: [12] 0.016 µM
not listed: [3] | [9]
inactive: all other assays above

N#CCCC(Br)(C#N)CBr (stereo unspecified)
active: [1] 7.87 µM | [2] 28.1 µM | [4] 20 µM | [5] 20 µM | [6] 20 µM | [7] 20 µM | [8] 20 µM | [10] 20 µM | [11] 8.75 µM | [12] 20 µM | [13] 12.2 µM | [14] 20 µM | [15] 3.93 µM | [16] 33.8 µM | [17] 11.8 µM | [18] 20 µM | [19] 20 µM | [20] 12.7 µM

Oc1c(Cl)cc(Cl)cc1Cl
not listed: [3] | [9]
inactive: all other assays above

Oc1cccc(-c2ccccc2)c1
active: [1] 36.9 µM | [14] 20 µM | [15] 34.4 µM | [18] 28.7 µM | [20] 20 µM
not listed: [3] | [9]
inactive: all other assays above

Reference: PubChem BioAssay (EPA / NIEHS)
